From PubChem BioAssay come the findings set out here.

The structures appear in SMILES notation. Active and inactive are the calls of the source.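 Rule for the calls: active = mean inhibition above 46.5%, the solvent-only control mean plus 3 SD; inactive = the rest.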

Nuclear receptor coactivator 2 (Homo sapiens), sequence (Q15596 whole entry, looked up, the tested form may be a part): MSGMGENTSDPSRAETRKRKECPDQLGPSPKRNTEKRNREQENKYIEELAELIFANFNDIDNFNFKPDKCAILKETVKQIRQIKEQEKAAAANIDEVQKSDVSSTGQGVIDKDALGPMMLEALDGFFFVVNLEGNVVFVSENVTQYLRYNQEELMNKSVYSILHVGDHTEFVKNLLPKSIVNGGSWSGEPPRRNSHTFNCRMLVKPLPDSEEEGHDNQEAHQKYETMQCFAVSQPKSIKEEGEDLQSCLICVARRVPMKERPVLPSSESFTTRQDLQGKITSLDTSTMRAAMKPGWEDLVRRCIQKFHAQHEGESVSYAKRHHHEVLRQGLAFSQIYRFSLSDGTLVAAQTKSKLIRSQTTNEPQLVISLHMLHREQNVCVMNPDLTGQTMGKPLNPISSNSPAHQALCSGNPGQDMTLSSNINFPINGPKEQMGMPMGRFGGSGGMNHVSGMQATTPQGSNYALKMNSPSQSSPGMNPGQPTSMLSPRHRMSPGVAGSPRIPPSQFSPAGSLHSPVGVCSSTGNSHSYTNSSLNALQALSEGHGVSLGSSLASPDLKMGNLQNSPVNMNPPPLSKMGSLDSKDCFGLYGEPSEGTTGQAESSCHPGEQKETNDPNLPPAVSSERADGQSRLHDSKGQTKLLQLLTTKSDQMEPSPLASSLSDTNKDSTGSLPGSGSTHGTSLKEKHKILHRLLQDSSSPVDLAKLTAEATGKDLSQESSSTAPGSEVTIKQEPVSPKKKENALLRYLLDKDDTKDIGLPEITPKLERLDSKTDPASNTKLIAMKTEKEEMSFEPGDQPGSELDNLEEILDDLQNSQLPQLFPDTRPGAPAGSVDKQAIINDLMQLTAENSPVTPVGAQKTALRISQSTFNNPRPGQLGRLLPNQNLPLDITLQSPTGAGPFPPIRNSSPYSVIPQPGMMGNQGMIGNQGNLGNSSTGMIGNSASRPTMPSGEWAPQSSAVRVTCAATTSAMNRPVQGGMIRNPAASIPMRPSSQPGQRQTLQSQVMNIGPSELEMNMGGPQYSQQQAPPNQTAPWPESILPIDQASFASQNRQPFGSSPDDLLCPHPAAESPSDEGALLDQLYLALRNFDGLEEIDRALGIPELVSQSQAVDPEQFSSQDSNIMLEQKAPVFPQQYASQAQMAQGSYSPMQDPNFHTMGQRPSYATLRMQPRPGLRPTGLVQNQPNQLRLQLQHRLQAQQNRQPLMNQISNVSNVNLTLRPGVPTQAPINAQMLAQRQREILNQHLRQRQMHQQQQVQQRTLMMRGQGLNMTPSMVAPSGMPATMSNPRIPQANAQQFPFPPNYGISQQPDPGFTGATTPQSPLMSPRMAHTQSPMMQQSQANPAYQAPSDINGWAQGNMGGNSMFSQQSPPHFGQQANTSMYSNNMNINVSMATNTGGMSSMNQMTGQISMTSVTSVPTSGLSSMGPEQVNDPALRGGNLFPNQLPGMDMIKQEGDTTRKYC

This experiment addresses Nuclear receptor coactivator 2 (Homo sapiens) (UniProt Q15596). Briefly: SRC2 coactivator transcriptional activity inhibitors, confirmation, cell-based, luminescence, HEK293, triplicate (AID 652008).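 Note: 0% = DMSO-treated cells and 100% = Gossypol at 36 µM.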 The following applies: HEK293 GAL4-SRC2 luciferase reporter, at 8.9 µM, active compounds read high.
A word on the inhibition: it is the drop in the measured response relative to a control, in per cent. `Cc1cccc(C)c1NC(=O)CN1CCN(C/C=C/c2ccccc2)CC1`: the inhibition was -3.36% (inactive).

Take `CN1CCN(S(=O)(=O)c2cccc(C(=O)Nc3ccc(Br)cc3Br)c2)CC1`: the inhibition was 12.1% (inactive).

`CC(=NNc1ccc2ccccc2n1)c1ccccn1`: the inhibition is 89.3% (active).

On to `O=C(N/N=C/c1ccc([N+](=O)[O-])s1)c1ccccc1`, for which the inhibition is 24.6% (inactive).

Consider `CCOc1ccc(-n2c(C)nc3cc(C(=O)NCC4CCCO4)ccc32)cc1` (configuration not stated), for which the inhibition is -3.58% (inactive).

Take `COc1ccc(CNCc2ccc(C(F)(F)F)cc2)cc1OC`: the inhibition was -3.81% (inactive).

For `Cc1cc(=O)c2ccccc2n1Cc1ccccc1`, the inhibition was 18.6% (inactive).

With `NNC(=O)COc1ccc(C(F)(F)F)cc1`, the inhibition is 4.91% (inactive).

As to `Cc1csc(NC(=O)CSc2ccc([N+](=O)[O-])cn2)n1`, the inhibition was -30.9% (inactive).

Turning to `COC(=O)c1cnn(-c2ccc(Cl)cc2)c1/C=N/NC(N)=S`, the inhibition was 34.7% (inactive).

On to `CCOc1cc(/C=C2/NC(=O)N(Cc3ccccc3F)C2=O)ccc1O`, for which the inhibition is 30.1% (inactive).

As for `N/C(=N\OC(=O)c1ccc2ccccc2c1)c1ccccn1`, the inhibition is -34.3% (inactive).

For the compound `Cc1cc2c(cc1C)C(=O)NC(C)(C)C2`, the inhibition was 28.2% (inactive).

On to `CCN(CC)S(=O)(=O)c1ccc(C)c(NC(=S)NC2CCCCC2)c1`, for which the inhibition was -9.1% (inactive).

Regarding `Cc1ccc(CS(=O)(=O)c2ncc(Cl)c(C(=O)Nc3nnc(C(C)C)s3)n2)cc1`, the inhibition was 51.9% (active).

For `Cc1nc([N+](=O)[O-])c(Br)n1Cc1ccc(Cl)c(Cl)c1`, the inhibition is 43.9% (inactive).

Consider `O=C(c1ccco1)N1CCN(C(=O)N2c3ccccc3Sc3ccccc32)CC1`, for which the inhibition was 14.1% (inactive).
